Several values for one entry are separate records, joined by “and”; a condition that tells them apart may be missing. Equal entries are not always repeated. Records with an inconclusive call do not appear. A call without a number means that no potency is given here. Activity calls are given as the source filed them. Calls follow the shape of the dose curve; as a rule, active = well fitted curve in the direction sought with a large enough effect in the repeat runs; inconclusive = weak or mixed curves; inactive = no such curve, though single readings can be large; an effect the other way counts as inactive or inconclusive.
Potency is read from the fitted curve at half-maximal effect.

A short description of the first experiment: qHTS assay to identify small molecule antagonists of the retinoic acid receptor (RAR) signaling pathway (AID 1159552; also: nearly all actives have a fitted effect of over 50% in size). Particulars: C3RL4 RARE luciferase reporter, retinol-stimulated, 6 h; series mostly up to 92.4 µM. In a few lines: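 Luminescence from a RARE luciferase reporter in C3RL4 cells served as read-out. Cells received compounds together with 1 uM final retinol and incubated 6 hr at 37 C before detection reagent was added for 30 min at room temperature.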
(In general: In qHTS, concentration-response curves come from the screen itself.)
Turning to `O=c1[nH]c(Cl)c(Cl)cc1Cl`, the Potency entry is “inactive”.
In the case of `Cc1c([N+](=O)[O-])cc2c(c1[N+](=O)[O-])C(C)(C)CC2(C)C`, the Potency entry is “inactive”.
On the same count and under the same terms, in the case of `C=CCOC(=O)c1ccccc1N` it was “inactive”; in that of `Brc1ccc(Oc2ccc(Br)cc2Br)c(Br)c1`, “inactive”; in that of `CCC(OC(C)=O)C(CC(C)NC)(c1ccccc1)c1ccccc1` (stereo not given), 30.9 µM (active).
As for `N#Cc1c2ccccc2cc2ccccc12`, the Potency result was “inactive”.
In the case of `CCC[CH2][Sn]([CH2]CCC)([O]C(C)=O)[O]C(C)=O`, the Potency was 0.138 µM (active).
For `CCCCCCCc1ccc(O)cc1`, the Potency entry was “inactive”.
For `ClC1=C(Cl)[C@]2(Cl)[C@@H]3[C@H]4C[C@H]([C@@H]5O[C@H]45)[C@@H]3[C@@]1(Cl)C2(Cl)Cl`, the Potency entry is “inactive”.
Regarding `Cc1c([N+](=O)[O-])c(C)c([N+](=O)[O-])c(C(C)(C)C)c1[N+](=O)[O-]`, the Potency result was “inactive”.
Regarding `c1ccc(Nc2ccc(Nc3ccccc3)cc2)cc1`, the Potency entry was “inactive”.
With `CCOP(=S)(NC(C)C)Oc1ccccc1C(=O)OC(C)C` (stereo not given), the Potency was 54.5 µM (active).
In the case of `CN(C)c1ccc(N)cc1`, the Potency entry was “inactive”.
Same read-out and setting: in the case of `CCC(C)Nc1c([N+](=O)[O-])cc(C(C)(C)C)cc1[N+](=O)[O-]` (stereo not given) it was “inactive”; in that of `CCOP(=O)(OCC)Oc1nc(Cl)c(Cl)cc1Cl`, “inactive”; in that of `CCN1CCC2(CC1)COc1cc3c(cc12)N(C(=O)c1ccc(-c2ccc(-c4nnc(C)o4)cc2C)cc1)CC3`, 56.4 µM (active).
In the case of `c1ccc2nc(N3CCNCC3)ccc2c1`, the Potency result was “inactive”.
For `N#CC(C#N)=NNc1cccc(Cl)c1`, the Potency is 2.73 µM (active).
`c1ccc(N=NNc2ccccc2)cc1`: the Potency result was “inactive”.
Take `CCCCCCC[CH2][Sn]([Cl])([Cl])[CH2]CCCCCCC`: the Potency entry was “inactive”.
Turning to `CC(C)Br`, the Potency entry was “inactive”.
Still for that read-out and setting: in the case of `CCCCC/C=C\C/C=C\C/C=C\C/C=C\CCCC(=O)NCC(=O)O` it was “inactive”.
Take `Cc1cc(C2CC2)nc(Nc2ccccc2)n1`: the Potency entry was “inactive”.
With `CC1=C2C[C@H]3[C@@H](CC=C4C[C@@H](O)CC[C@@]43C)[C@@H]2CC[C@]12O[C@@H]1C[C@H](C)CN[C@H]1[C@H]2C`, the Potency result is “inactive”.

The next experiment is described as follows: qHTS assay to identify small molecule agonists of the retinoic acid receptor (RAR) signaling pathway (AID 1159553). Particulars: C3RL4 RARE luciferase reporter, agonist, 6 h; series mostly up to 73.3 µM. Put shortly:
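Agonist activity was scored in C3RL4 cells bearing a retinoic acid response element luciferase construct. Cells were treated with compounds for 6 hr at 37 C, and luciferase signal was measured as luminescence.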
On to `CCC(C)c1cccc(C(C)CC)c1O` (stereo not given), for which the Potency entry is “inactive”.
With `C=CCOC(=O)c1ccccc1N`, the Potency result was “inactive”.
Regarding `Brc1ccc(Oc2ccc(Br)cc2Br)c(Br)c1`, the Potency is 13.7 µM (active).
Consider `CC(C)(C)c1ccc(OP(=O)(Oc2ccccc2)Oc2ccccc2)cc1`, for which the Potency result was “inactive”.
For `CCCCCCCc1ccc(O)cc1`, the Potency was 8.63 µM (active).
As for `Cc1c([N+](=O)[O-])c(C)c([N+](=O)[O-])c(C(C)(C)C)c1[N+](=O)[O-]`, the Potency entry was “inactive”.
Regarding `c1ccc(Nc2ccc(Nc3ccccc3)cc2)cc1`, the Potency was 5.43 µM (active).
For the compound `CN(C)c1ccc(N)cc1`, the Potency is 0.596 µM (active).
Turning to `CCOP(=O)(OCC)Oc1nc(Cl)c(Cl)cc1Cl`, the Potency entry is “inactive”.
Consider `CCO/N=C(\CC)C1=C(O)CC(c2c(C)cc(C)cc2C)CC1=O` (stereo not given), for which the Potency entry is “inactive”.
In the case of `c1ccc(N=NNc2ccccc2)cc1`, the Potency is 3.17 µM (active) and 7.7 µM (active).
On the same count and under the same terms, in the case of `CC(C)Br` it was “inactive”.
As for `O=[N+]([O-])[O-].[Tl+]`, the Potency entry was “inactive”.
Consider `COC(=O)N(OC)c1ccccc1COc1ccn(-c2ccc(Cl)cc2)n1`, for which the Potency result is “inactive”.
For `CCCCC/C=C\C/C=C\C/C=C\C/C=C\CCCC(=O)NCC(=O)O`, the Potency entry is “inactive”.
As for `CC1=C2C[C@H]3[C@@H](CC=C4C[C@@H](O)CC[C@@]43C)[C@@H]2CC[C@]12O[C@@H]1C[C@H](C)CN[C@H]1[C@H]2C`, the Potency result was “inactive”.

These data come from PubChem BioAssay (Tox21).
